Screening data: PubChem BioAssay, National Center for Advancing Translational Sciences (NCATS)
HT1080NT lethal = kills 2HG-producing HT-1080-NT fibrosarcoma cells; HT-1080-NT fibrosarcoma viability, CellTiter-Glo ATP luminescence, 48 h; Potency, µM (series often up to 46.1 µM), actives largely listed as cytotoxic; hit rate 1.6% among 360,000;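 further: NT is the 2HG producing partner of a matched IDH1 knockdown line; nearly all actives have a fitted effect of over 55% in size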
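HT-1080-NT fibrosarcoma cells (2HG-overproducing), 750 cells/well in RPMI with 5% FBS, dosed after 2 h and incubated 48 h at 37C. CellTiter-Glo luminescence normalized to DMSO and no-cell wells; concentration-response curves fitted and classed.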
IL-1B inflam inh = inhibitors of inflammasome signaling (IL-1 beta secretion) | THP-1 LPS/ATP IL-1B secretion, AlphaLISA, 16 h; hits give low values | activity change, % at 57.5 µM | hit rate 4.7% among 360,000; in the data active means activity change below about -50%; inconclusive means mostly about -30% to -49%
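Secreted IL-1B measured by AlphaLISA bead assay after 16 h compound exposure of THP-1 cells; compounds (final up to 57.5 uM) added 1 h before LPS (250 ng/mL) and ATP (1.25 mM) stimulation; lower signal means less secretion.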
uPA generation = cell surface uPA generation inhibition; Potency, µM (titrated, usually from 38.3 µM), actives largely listed as inhibitors; hit rate 0.31% among 330,000; cell surface uPA generation assay, qHTS; active means well fitted inhibition curve with a large enough effect; inconclusive means small, poorly fitted or top-dose-only effect; inactive means no such curve, though single readings can be large or run the other way; tested in mouse RAW 264.7 cells; further: nearly all actives have a fitted effect of over 55% in size
DT40 TDP1 CPT = growth inhibition of DT40 Tdp1-/-;hTDP1 cells with camptothecin (screen for TDP1 inhibitors); chicken DT40 Tdp1-/-;hTDP1 cells + 20 nM CPT, ATP luminescence, 48 h; Potency, µM (titrated, usually from 46.2 µM), usual class: inhibitors; hit rate 12% among 420,000; further: nearly all actives have a fitted effect of over 55% in size
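Chicken DT40 Tdp1-/- cells stably complemented with human TDP1 were seeded at 400 cells/well in medium containing 20 nM camptothecin, exposed to pin-transferred compounds, and grown at 37 °C for at least 48 hr. Viability was read as ATP luminescence.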
DT40 TDP1 no CPT = qHTS for Inhibitors of human tyrosyl-DNA phosphodiesterase 1 (TDP1): qHTS in cells in absence of CPT. DT40 Tdp1-/- hTDP1 cells, no CPT, ATP luminescence, 48 h. Potency, µM (titrated, usually from 46.2 µM), actives largely listed as inhibitors. hit rate 15% among 420,000. AID 686978, 2013; further: nearly all actives have a fitted effect of over 55% in size
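Growth kinetics read by CellTiter-Glo luminescence after ≥48 hr at 37 °C. Cells: DT40 Tdp1-/- stably carrying human TDP1, 400 per well, compound exposure in the absence of CPT (DMSO vehicle).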
HT1080 IDH1KD tx = HT-1080 IDH1 knockdown cell toxicity (counter line); HT-1080 IDH1 knockdown viability, ATP luminescence, 48 h; Potency, µM (top dose mostly 46.1 µM), usual class: cytotoxic; AID 686971; hit rate 2% among 360,000
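After a 2 h attachment period, IDH1KD HT-1080 cells took pin-transferred compound for 48 h at 37 °C; ATP-based luminescence after 10 min room-temperature reagent incubation reported viability.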
Numbers stand for hits; . = inactive; ? = inconclusive; / = no result shown; ! = not active in a repeat. Sampled rows, rich in hits. Any-hit rate of the full collection: about 19%. Unless noted, the call rests on the fitted dose curve; in most records, active means well fitted curve in the direction sought with a large enough effect; inconclusive means small, poorly fitted or top-dose-only effect, or another doubt; inactive means no such curve, though single readings can be large; an effect the other way counts as inactive or inconclusive.

SMILES	HT1080NT lethal	IL-1B inflam inh	uPA generation	DT40 TDP1 CPT	DT40 TDP1 no CPT	HT1080 IDH1KD tx
CCOP(=O)(OCC)C(NC(=O)c1cccc2ccccc12)C(Cl)(Cl)Cl (stereo not given)	.	.	.	?	.	.
C=CCC1([C@H](C)CCC)C(=O)NC(=O)NC1=O	/	/	/	.	.	/
O=C(CCc1ccccc1)N1C[C@H]2C[C@@H](C1)c1cccc(=O)n1C2	.	.	.	.	.	.
Oc1ccc2ccccc2c1CN1CC=C(c2ccccc2)CC1	.	.	.	.	.	.
O=C1CCC2(O)C3Cc4ccc(O)c5c4C2(CCN3Cc2ccoc2)C1O5 (stereo not given)	.	.	/	.	.	.
O=C(/C=C/c1ccc(Cl)cc1)NC(=S)N1C[C@H]2C[C@H](C1)c1cccc(=O)n1C2	.	.	.	.	.	.
CCN1CCN(c2ccc(NC(=O)C(C)C)cc2Cl)CC1	.	.	.	.	.	.
CN1CCN(c2nc(N)c(Br)c(Cl)n2)CC1	.	?	.	.	.	.
COc1cc(Cl)c(C)cc1NC(=O)CCCn1c(=O)oc2ccccc21	.	.	.	.	?	.
BrCC(Br)(Br)Br	.	.	.	9.2µM	?	.
Cc1ccc(Cn2c(C(CO)Nc3nc(-c4ccc(F)cc4)cs3)nc3ccccc32)cc1 (stereo not given)	?	-69.3	?	?	16.4µM	?
CCN1CCN(Cc2ccc(NC(=O)c3cc(NC(=O)c4cc(C)on4)cc(OC)c3)cc2C(F)(F)F)CC1	?	-83!	?	15µM	16µM	?
COCCOc1ccc(C(F)(F)F)cc1NC(=O)CN1C(=O)NC2(CCCc3ccccc32)C1=O (stereo not given)	.	.	.	?	26µM	.
NC(=O)C(c1ccccc1)(c1ccccc1)[C@@H]1CCN(CCc2ccc3c(c2)CCO3)C1	/	/	/	?	19µM	/
C[C@@H]1CN([C@@H](C)CO)C(=O)CCCn2nncc2CO[C@H]1CN(C)C(=O)Oc1ccccc1	.	.	/	.	.	.
O=C1NCN(c2ccccc2)C12CCN(C(c1nnnn1Cc1ccccc1)C1CC1)CC2 (stereo not given)	.	.	/	?	21µM	.
CC(=O)O[C@]1(C)C(=O)OC/C2=C/CN(C)CCC(OC(=O)[C@@](O)(C(C)O)C[C@H]1C)C2=O (stereo not given in full)	.	.	.	.	.	.
COc1ccc(C(=O)C2CCCN(Cc3cccc(C)n3)C2)c(OC)c1 (stereo not given)	.	.	.	?	21µM	.
CCOC(=O)C1(CCc2ccccc2)CCN(Cc2cccc3cnccc23)CC1	?	-111	.	?	?	?
CCc1ccccc1Nc1nn2c(=O)c3ccc(C(=O)Nc4cc(C)cc(C)c4)cc3nc2s1	/	/	/	8.2µM	8.2µM	/
O=c1c2ccccc2sn1-c1ccc(Cl)cc1	?	-106	/	2.1µM	1.8µM	?
CCOC(=O)c1ccccc1NC(=O)c1c(O)[nH]c(=O)[nH]c1=O	.	.	.	.	.	.
CCOc1cc(-c2ccc(N)c(OCC)c2)ccc1N	.	.	.	11.6µM	?	.
NCC(CP(=O)(O)O)c1ccc(Cl)cc1 (stereo not given)	/	/	/	.	.	/
CCC(=O)OC1(c2ccccc2)CCN(C)CC1	/	/	/	.	.	/
SMILES	HT1080NT lethal	IL-1B inflam inh	uPA generation	DT40 TDP1 CPT	DT40 TDP1 no CPT	HT1080 IDH1KD tx
CCOc1cc2c(cc1OCC)-n1cccc1C(c1cccc(F)c1F)NC2 (stereo not given)	.	.	.	?	23µM	.
COc1ccc2c(c1O)-c1c(OC)c(OC)cc3c1[C@H](C2)N(C)CC3	?	.	.	.	.	.
Cc1cccc(N(C)C(=S)Oc2ccc3c(c2)CCC3)c1	/	/	/	.	?	/
CSCCC(c1nnnn1Cc1ccccc1)N1CCC2(CC1)C(=O)NCN2c1ccccc1 (stereo not given)	?	.	/	15µM	21µM	.
CCOC(=O)[C@]12Cc3cc(Cl)ccc3[C@H]1N(Cc1ccccc1)C(=O)c1ccccc12	.	.	?	10µM	?	.
COCC(=O)N1CCC2(CCCN(Cc3ccncc3)C2)CC1	/	/	/	.	.	/
COc1ccc(-c2n(-c3ccccn3)c3ccccc3[n+]2-c2ccccn2)cc1	.	.	.	13µM	13µM	.
CCN(CC(=O)Nc1ccc(NC(C)=O)cc1)C(=O)CSC(c1ccccc1)c1ccccc1	.	?	?	?	.	.
Cc1ccc(-c2nc(CN3C(=O)CN=C(c4ccccc4Cl)c4cc(Cl)ccc43)c(C)o2)cc1	/	/	/	16µM	15µM	/
CC(C)c1ccc(N=Cc2c(O)n(C3CC3)c(=S)[nH]c2=O)cc1	.	.	.	.	?	.
CCCN1CCc2cccc3c2[C@H]1Cc1ccc(O)c(O)c1-3	3.3µM	.	?	.	?	23µM
O=[N+]([O-])c1ccc(O)c([N+](=O)[O-])c1	.	.	.	?	?	.
COc1cc(Cc2cnc(N)nc2N)cc(OC)c1OC	.	.	.	.	?	.
CCCCC1C(=O)NC(=S)N(C)C1=O (stereo not given)	.	.	.	.	.	.
COc1ccc(C(=O)Cn2c(NCCO)nc3ccccc32)cc1	.	.	.	16.4µM	?	.
c1ccc2nc3ccccc3cc2c1	/	/	/	10µM	13µM	/
COC(=O)C1=C(c2ccc(F)cc2OCc2ccccc2)C[C@@H]2CC[C@H]1N2C(=O)N1CCOCC1	.	.	.	8.2µM	7.3µM	.
Ic1cncc(OC[C@@H]2CCN2)c1	/	/	/	.	.	/
C/C=C(\CC)C(=O)NC(N)=O	/	/	/	.	.	/
O=C1/C(=C/c2cccc([N+](=O)[O-])c2)N2CCC1CC2	.	-67.7	.	.	.	.
C[C@H](N)CN1CCc2ccc(Br)cc21	.	.	.	?	?	.
COc1ccc([C@H]2CC(=O)C=C(c3c(OC)cccc3OC)C2)cc1	4.6µM	.	2.2µM	2.9µM	2.1µM	5.8µM
Nc1ccc([N+](=O)[O-])cc1O	/	/	/	24.3µM	21.7µM	/
